Bioassay records: PubChem BioAssay, Broad Institute
A selection: hits, their analogues and other compounds. The true share with any hit is near 1.8%.
LGR2 inh = inhibitors of bursicon-induced Drosophila LGR2 receptor cAMP signaling; inhibition, % at 9.99 µM; 380,000 tested, 0.35% active; HEK293 LGR2, CRE-luciferase, bursicon-stimulated, 4 h;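 active = drop in luminescence signal, shown as inhibition above about 50% in the replicate tests, limit read from the data, passing the limit was not always enough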;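 note: agonist challenge used bursicon conditioned medium at about half maximal strength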
RAD52 inh = blocks human RAD52 DNA annealing; recombinant RAD52 DNA annealing, FRET fluorescence; 360,000 tested, 0.46% active; P43351; inhibition, % at 18.7 µM;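 active = every replicate showing at least 50% inhibition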
Target sequence (P43351 whole entry, looked up): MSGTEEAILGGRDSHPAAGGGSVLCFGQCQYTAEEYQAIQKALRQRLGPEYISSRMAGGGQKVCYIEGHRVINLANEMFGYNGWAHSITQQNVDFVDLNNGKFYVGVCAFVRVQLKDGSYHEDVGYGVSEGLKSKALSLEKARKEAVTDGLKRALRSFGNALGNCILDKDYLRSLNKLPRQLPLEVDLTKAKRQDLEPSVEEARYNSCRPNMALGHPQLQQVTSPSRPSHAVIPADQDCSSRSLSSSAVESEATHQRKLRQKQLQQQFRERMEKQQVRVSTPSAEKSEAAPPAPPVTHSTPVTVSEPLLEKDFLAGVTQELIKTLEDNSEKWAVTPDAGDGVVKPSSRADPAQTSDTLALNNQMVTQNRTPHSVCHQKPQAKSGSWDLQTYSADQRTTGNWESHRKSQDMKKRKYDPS
RAD54 inh = inhibitors of human RAD54 branch migration; Q92698; RAD54 Holliday junction branch migration, FAM/BHQ fluorescence; 360,000 tested, 0.14% active; inhibition, % at 10.4 µM;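 active = mean normalized replicate activity at least 40 and at least half of replicates scoring 40 or more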;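 note: inhibitors cause a drop in the FAM fluorescence signal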
EWS-Fli inh = inhibitors of EWS/Fli oncoprotein transcriptional activity; inhibition, % at 12.6 µM; A673 NR0B1-luciferase reporter, viability-normalised; 350,000 tested, 0.67% active;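 active = mean inhibition of at least 50% after viability correction, with every replicate also passing that limit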;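 note: firefly luciferase signal divided by Alamar Blue viability fluorescence both relative to DMSO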
INS-1E GSIS act = primary screen for activators of insulin secretion dependent on glucose, INS-1E cells, GLuc reporter luminescence. activation, % at 16.6 µM. INS-1E GLuc reporter insulin secretion, 2-3 h. AID 743287. 370,000 tested, 0.61% active;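 active = lowest replicate activation of at least 40%, so every replicate reaches that level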
F508del corr = correctors of CFTR F508del function in bronchial epithelial cells | AID 720511 | 350,000 tested, 0.36% active | CFBE cells, YFP halide quenching; stimulated with forskolin plus potentiator P3; % fluorescence drop versus neutral controls | activity (quench increase), % at 7.58 µM;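 active = mean added fluorescence quench of at least 8% versus neutral control, with both replicates also reaching 8%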;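 note: cells transiently co-express mutant CFTR-F508del with the halide-sensitive YFP; corrector assay measuring rescue of mutant channel to the surface after 24 h compound exposure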
Large screens that a line does not name were inactive; ! = not confirmed by another sample.

C=CCSc1nc2c(c(-c3ccsc3)c1C#N)CN(C)CC2	INS-1E GSIS act 45.6
CCOC(=O)[C@]12Cc3cc(OC)ccc3[C@H]1N(Cc1ccccc1)C(=O)c1ccccc12	none
CCOC(=O)[C@]12Cc3cc(C)ccc3[C@H]1N(C(C)C)C(=O)c1ccccc12	LGR2 inh 69.0 (no result: RAD54 inh)
NCCc1ccccc1	none
CCCCn1nnnc1C(CCc1ccccc1)N1CCC(n2c(=O)[nH]c3ccccc32)CC1 (centres undefined)	LGR2 inh 105.6 (no result: INS-1E GSIS act)
CCC1(OC(=O)CN)C(=O)OCc2c1cc1n(c2=O)Cc2cc3ccccc3nc2-1 (centres undefined)	LGR2 inh 96.4 (no result: EWS-Fli inh, F508del corr)
CCN(CC)c1ccc(N=Cc2c(O)n(-c3ccccc3)c(=O)[nH]c2=O)cc1	none (no result: LGR2 inh, RAD54 inh, INS-1E GSIS act)
COc1ccc(CC2NCC(O)C2OC(C)=O)cc1 (centres undefined)	EWS-Fli inh 58.8 (no result: LGR2 inh)
CCC(=NCc1cc(OC)cc(OC)c1)c1c(O)n(C)c(=O)n(C)c1=O	none (no result: RAD52 inh, EWS-Fli inh, F508del corr)
COC(=O)C1=C(c2cc3ccccc3o2)C[C@@H]2CC[C@H]1N2C(=O)N1CCCC1	none (no result: RAD52 inh)
CC[n+]1c(-c2ccccc2)c2cc(N)ccc2c2ccc(N)cc21	F508del corr 10.0 (no result: RAD54 inh)
O=C1C=CC(=O)C2C1C1(Cl)C(Cl)=C(Cl)C2(Cl)C1(Cl)Cl (centres undefined)	none
CSc1nc(Cl)c(Br)c(N2CC2)n1	none
C[C@]12CCC3C(CCC4=C/C(=N/OCC(=O)NC(CCC(=O)O)C(=O)O)CC[C@@]43C)C1CCC2O (some centres undefined)	INS-1E GSIS act 44.1
CC[C@@]1(O)C(=O)OCc2c1cc1n(c2=O)Cc2cc3c(NC(=O)CN)cccc3nc2-1	EWS-Fli inh 55.8
O=C(CNC(=O)OCc1ccccc1)Nc1ccc(Br)cc1C(=O)c1ccccc1	none (no result: LGR2 inh, RAD52 inh, EWS-Fli inh, INS-1E GSIS act, F508del corr)
C[C@H]1CCC/C=C/[C@@H]2C[C@H](O)C[C@H]2[C@H](O)/C=C/C(=O)O1	EWS-Fli inh 53.9, F508del corr 15.8! (no result: INS-1E GSIS act)
Nc1ncnc2c1ccn2[C@@H]1O[C@H](CO)[C@@H](O)[C@H]1O	LGR2 inh 93.5, EWS-Fli inh 55.6
CN1C2CCC1C(C(=O)O)C(OC(=O)c1ccccc1)C2 (centres undefined)	INS-1E GSIS act 40.4
CC(=O)O[C@@]12CO[C@@H]1C[C@H](O)[C@@]1(C)C(=O)[C@H](O)C3=C(C)[C@@H](O)C[C@@](O)([C@@H](OC(=O)c4ccccc4)C12)C3(C)C (some centres undefined)	none
O=C(CN1CCOCC1)c1cccc2ccccc12	none (no result: LGR2 inh, RAD52 inh, EWS-Fli inh, INS-1E GSIS act, F508del corr)
Clc1ccc(COC(Cn2ccnc2)c2ccc(Cl)cc2Cl)c(Cl)c1 (centres undefined)	INS-1E GSIS act 48.5!
COC(=O)[C@@H]1[C@@H](CO)[C@@H]2Cn3c(ccc(-c4ccccc4)c3=O)[C@H]1N2CC1CCCC1	none (no result: RAD54 inh)
Cc1cc(C)n(-c2ccc(NN=C(C#N)C#N)cc2)n1	LGR2 inh 81.9
CC(=O)c1ccc(OC(NC(=O)c2ccco2)C(Cl)(Cl)Cl)cc1 (centres undefined)	none (no result: RAD54 inh)
CC(=O)OC(C)(C)/C=C/C(=O)C(C)(O)C1C(O)CC2(C)C3CC=C4C(CC(O)C(=O)C4(C)C)C3(C)C(=O)CC12C (centres undefined)	LGR2 inh 89.0 (no result: RAD54 inh)
O=c1[nH]c(=O)n(Cc2ccccc2Cl)c(O)c1/C=C1/C=CC=N1	EWS-Fli inh 59.9 (no result: RAD54 inh)
N#C/C(=C\c1ccc(O)cc1)C(=O)O (tested in a mixture with another compound)	F508del corr 11.1 (no result: INS-1E GSIS act)
CCCc1cc(=O)oc2cc(OCC(=O)N3CCC(C(=O)O)(c4ccccc4)CC3)ccc12	none (no result: LGR2 inh, INS-1E GSIS act)
CCn1nc(/C=C/c2ccccc2)nc2c(=O)n(C)c(=O)nc1-2	LGR2 inh 104.3 (no result: RAD54 inh)
NC(N)=Nc1ccc2[nH]c3c(c2c1)C[C@@]1(O)[C@H]2Cc4ccc(O)c5c4[C@@]1(CCN2CC1CC1)[C@H]3O5	RAD54 inh 53.7 (no result: LGR2 inh, RAD52 inh, EWS-Fli inh, INS-1E GSIS act, F508del corr)
COC(=O)C12CCc3cc(OC)ccc3C1=CC(=O)C2 (centres undefined)	none
CCOC(=O)C1CCCN(c2ccc([N+](=O)[O-])c3nonc23)C1 (centres undefined)	F508del corr 14.5 (no result: RAD54 inh)
Cc1ccc(-n2c(O)c(/C=C/C=Nc3ccccc3)c(=O)[nH]c2=O)cc1	none (no result: RAD54 inh)
C/C=C(\C)C(=O)N[C@@H](c1ccccc1)[C@@H](O)C(=O)O[C@H]1C[C@@]2(O)[C@@H](OC(=O)c3ccccc3)C3[C@](C)(C(=O)[C@H](OC(C)=O)C(=C1C)C2(C)C)[C@@H](O)C[C@H]1OC[C@@]31OC(C)=O (some centres undefined)	EWS-Fli inh 57.6 (no result: LGR2 inh, INS-1E GSIS act)
C/C=C/c1ccc(C2[C@H]3CNC[C@@H]2N3CC2CCCCC2)cc1 (some centres undefined)	EWS-Fli inh 76.2 (no result: RAD54 inh)
COc1c(O)cc2c(c1OC)-c1ccc(OC)c(=O)cc1C(NC(C)=O)CC2 (centres undefined)	F508del corr 8.2 (no result: RAD54 inh)
COC(=O)C1=C(c2cc3ccccc3o2)C[C@@H]2CC[C@H]1N2C(=O)N1CCCCC1	EWS-Fli inh 58.2 (no result: RAD52 inh)
CCC1(C)OC(c2ccccc2)=C/C(=C/C=C2C(=O)NC(=O)NC2=O)O1 (centres undefined)	F508del corr 15.3 (no result: RAD54 inh)
COC12C(COC(N)=O)C3=C(C(=O)C(C)=C(N)C3=O)N1CC1C2N1C (centres undefined)	none
CSc1ncc(Br)c(N2CC2)n1	INS-1E GSIS act 41.6
Cc1nc2ccccc2c(=O)n1-c1ccc(Cl)c(Cl)c1	INS-1E GSIS act 40.2
CC(C)[N+](C)(CCC(C(N)=O)(c1ccccc1)c1ccccc1)C(C)C	INS-1E GSIS act 48.0
CC(=O)OC(C)(C)/C=C/C(=O)[C@](C)(O)[C@H]1[C@H](O)C[C@@]2(C)[C@@H]3CC=C4[C@H](C[C@H](O)C(=O)C4(C)C)[C@]3(C)C(=O)C[C@]12C	none (no result: LGR2 inh, RAD52 inh, EWS-Fli inh, INS-1E GSIS act, F508del corr)
COC(=O)C1=C(c2ccc(F)cc2OCc2ccccc2)C[C@@H]2CC[C@H]1N2C(=O)NCc1cccc(C(F)(F)F)c1	none
Cc1cc(Cl)ccc1C(=O)C1CCCN(Cc2ccon2)C1 (centres undefined)	none (no result: RAD54 inh)
Cc1oc(-c2ccccc2)nc1CN1C(=O)C(C)N=C(c2ccccc2F)c2cc(Cl)ccc21 (centres undefined)	none
COC(=O)C(Cc1ccc(N(CCCl)CCCl)cc1)N=Cc1ccccc1O (centres undefined)	EWS-Fli inh 66.9
CC(=O)c1cn(CC(=O)NCCc2c[nH]c3ccccc23)c2ccccc12	none
Cn1c(=O)[nH]c2nncnc2c1=O	none (no result: RAD54 inh)
C[CH2][Hg][S]c1ccccc1C(=O)O	LGR2 inh 95.6 (no result: INS-1E GSIS act)
Cc1c(C)c2ccc(OCC(=O)N3CCN(Cc4ccccc4)CC3)cc2oc1=O	none
CC(=O)OC1C(=O)OCC23CCC4(C)OC4C2OC2CC(OC(=O)C=CC=CC(=O)OCCC1C)C3(C)C21CO1 (centres undefined)	LGR2 inh 104.6 (no result: RAD54 inh, INS-1E GSIS act)
CN=C1CN(O)C(c2ccccc2)=c2cc(Cl)ccc2=N1	none (no result: LGR2 inh, INS-1E GSIS act)
CC1=CC2OC3CC4OC(=O)C=CC=CC(C(C)O)OCC(O)C(C)CC(=O)OCC2(CC1O)C4(C)C31CO1 (centres undefined)	LGR2 inh 107.0, EWS-Fli inh 51.1 (no result: RAD54 inh)
O=C(Nc1ccccc1)N1Cc2cc(Br)ccc2-n2nncc2C1	none (no result: RAD54 inh)
COC(=O)C1=C(c2ccc(OC(F)(F)F)cc2)C[C@@H]2CC[C@H]1N2C(=O)NCc1cccc2ccccc12	none
NC(=S)c1cn(C2OC(CO)C(O)C2O)c2ncnc(N)c12 (centres undefined)	LGR2 inh 101.8
